Here are results for 40 molecules from PubChem BioAssay (NCI).

Where “and” joins values, the source holds several entries; their conditions need not be identical. Equal values may be shown once. About 83,000 compounds went through this panel and 20% of them were active in at least one assay; those are over-represented in the sample as a whole.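 Each cell line was grown in a 96-well plate and treated with one concentration of compound for 48 hours. Values below 10 were considered active.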 Calls of active or inactive are those of the source.

The assay concerns MDA-MB-468 breast. The experiment in a line: NCI-60 one-dose screen, 48 h (100 = growth as untreated, 0 = no growth, -100 = all killed). The settings on record: 10 µM unless noted.
Consider `CCCCn1c(C(=O)c2c[nH]c3ccccc23)n[nH]c1=S`, for which the growth is 109% (inactive).

With `CC(=O)c1sc(-c2ccccc2)cc1N`, the growth is 91.7% (inactive).

Consider `C=CCN1C(=O)/C(=C/C(=O)OC)S/C1=N\NC(=O)c1cc2ccc1/C=C\c1ccc(cc1)/C=C\2`, for which the growth is 76.3% (inactive).

For the molecule `COCCn1cc(-c2csc(-c3c[nH]c4ccc(Br)cc34)n2)c2cccnc21`, the growth was 0.403% (active).

In the case of `COc1cc(OC)c2sc(-c3ccc(-n4cncc4-c4cc(OC)c(OC)c(OC)c4)cc3)nc2c1`, the growth is 43.5% (inactive).

`Cc1ccc(-c2csc(NC(=O)c3ccccc3CN3C(=O)c4ccccc4C3=O)n2)cc1`: the growth is 92.1% (inactive).

With `O=C(Nc1ccccn1)[C@H](O)[C@@H](O)C(=O)N1CCOCC1`, the growth is 119% (inactive).

In the case of `O=S(Cc1ccccc1)/C(=C/NC(=S)Nc1ccccc1)c1ccccc1` (stereo not given), the growth was 108% (inactive).

For `Nc1c2ccccc2nc2ccccc12`, the growth was -45.4% (active) and 2.95% (active) and 23% (inactive).

On to `NC(CCc1nc2ccccc2c(=O)[nH]1)C(=O)O` (stereo not given), for which the growth was 105% (inactive).

`CCN(CC)CCCC(C)Nc1cc(-c2cccc(OC(F)(F)F)c2)nc2ccc(N3CCCC3)cc12` (stereo not given): the growth is -56.3% (active).

Take `COc1cccc(COC(=O)Nc2ccccc2)c1OC`: the growth was 93.3% (inactive).

For `Cc1nn(-c2ccccc2)c2ncnc(N/N=C/c3cccc(O)c3)c12`, the growth was -0.147% (active).

As for `CCOC(=O)c1c(Cl)c2c(n1Cc1ccccc1)-c1oncc1CCC2`, the growth is 56% (inactive).

With `CN(C)c1ccc(/C=N/NC(=O)COc2cc(=O)n(C)c3ccccc23)cc1`, the growth is 105% (inactive).

In the case of `Cc1ccc(/C=C/c2c(C(=O)/C=C/c3ccc(Cl)cc3)c(C)nc3ccccc23)cc1`, the growth is -23.3% (active).

In the case of `N/C(=N\C(N)=N\c1nc2ccccc2s1)c1ccc2ccccc2c1`, the growth is 109% (inactive).

As to `COc1ccc(C/C(C)=C(/c2ccc(OCCN3CCCCCC3)cc2)c2ccc(OC(=O)c3ccccc3)cc2)cc1`, the growth is 111% (inactive).

`O=C(Nc1cc(Cl)cc2c1-c1ccc(Cl)cc1C2O)C(Cl)Cl` (stereo not given): the growth is -3.77% (active).

On to `CCCCCCC[C@@H](O)CC(=O)N[C@H](CCCCN)C(=O)N[C@H](Cc1c[nH]c2ccccc12)C(=O)NC(CCCCN)C(=O)N[C@H](CC(C)C)C(=O)N[C@H](Cc1ccccc1)C(=O)N[C@H](CCCCN)C(=O)N[C@H](CCCCN)C(=O)N[C@H](CC(C)C)C(=O)N1CCCC1C(=O)N[C@H](CCCCN)C(=O)N[C@H](Cc1ccccc1)C(=O)N[C@H](CC(C)C)C(=O)N[C@H](Cc1c[nH]cn1)C(=O)N[C@H](CC(C)C)C(=O)N[C@H](C)C(=O)N[C@H](CCCCN)C(=O)N[C@H](CCCCN)C(=O)N[C@H](Cc1ccccc1)C(=O)O` (stereo not given in full), for which the growth was -58.2% (active).

In the case of `Cc1nnc(/N=C2\NC(=O)/C(=C/c3ccc(N(C)C)cc3)S2)s1`, the growth was 87.2% (inactive).

For the molecule `O=C1/C(=C/c2ccc([N+](=O)[O-])cc2)CN(C(=O)CCN2CCC(=NO)CC2)C/C1=C\c1ccc([N+](=O)[O-])cc1`, the growth is -33.6% (active).

For `O=C(COC(=O)[C@H](C[Se][Se]C[C@H](NC(=O)c1ccc(Br)cc1F)C(=O)OCC(=O)c1ccc(F)cc1)NC(=O)c1ccc(Br)cc1F)c1ccc(F)cc1`, the growth was -79.5% (active).

Consider `CCC(C)[C@H](NC(=O)Nc1cc(C(F)(F)F)cc(C(F)(F)F)c1)C(=O)N[C@@H](Cc1cn(C)cn1)C(=O)OC` (stereo not given in full), for which the growth was -74.1% [100 µM] (active).

Consider `CCCNc1nc2ccccc2c2c1S(=O)(=O)c1ccc(Cl)cc1C2=O`, for which the growth is 3.32% (active).

On to `COc1ccc(NC(=O)c2ccc3c(c2)nc(-c2cc4ccccc4[nH]c2=O)n3-c2cc(C(C)(C)C)[nH]n2)cc1`, for which the growth was 95% (inactive).

Consider `Cc1nc2c(=O)[nH]c(=S)[nH]c2[nH]c1=O`, for which the growth is 107% (inactive) and 111% (inactive).

Consider `O=C1NCN(c2ccccc2)C12CCN(CCCC(c1ccc(F)cc1)c1ccc(F)cc1)CC2`, for which the growth was 43% (inactive).

Turning to `C=C(C)[C@@H]1CC[C@]2(C(=O)OC)CC[C@]3(C)[C@H](CC[C@@H]4[C@@]5(C)C/C(=C/NC(N)=S)C(=O)C(C)(C)[C@@H]5CC[C@]43C)[C@@H]12`, the growth was 103% (inactive).

For `CC#Cc1nc2ccccc2c(=O)[nH]1`, the growth was 14.8% (inactive).

Turning to `CC(C)C(=O)Nc1ncc(C(=O)NCCN(Cc2ccccc2)C(=O)c2ccc(S(=O)(=O)Nc3ccccc3)cc2)s1`, the growth is 80.3% (inactive).

`Cn1cc(-c2csc(-c3cn(C(=O)OC(C)(C)C)c4ccc(Br)cc34)n2)c2ccnc(Cl)c21`: the growth is 5.4% (active).

On to `NC(=O)CC1(c2ccccc2)CCCCC1`, for which the growth is 104% (inactive).

In the case of `CN1CCN(c2ccc3nc(-c4ccc5nc(-c6ccc(C(F)(F)F)cc6)[nH]c5c4)[nH]c3c2)CC1`, the growth was 50.6% (inactive).

Take `COc1cc2nc(Cl)nc(Nc3cccc(C(=O)/C=C/c4ccc(Cl)cc4)c3)c2cc1OC`: the growth is 63.8% (inactive).

With `COc1ccc2c(c1OC)O/C(=C\c1ncc([N+](=O)[O-])n1C)C2=O`, the growth is 69.9% (inactive).

Turning to `FC(F)(F)c1cc(-c2nnc3n2N=C(N2CCCC2)CS3)cc(C(F)(F)F)c1`, the growth was 66.3% (inactive).

As for `O=C1C[C@@H]2/C(=C(O)\C=C\c3ccccc3)C(=O)C=C[C@@H]2O1`, the growth was -76.9% (active).

As for `Clc1ccc(/C=C/c2cc(N3CCOCC3)c3cc(Cl)c(Cl)cc3n2)cc1`, the growth was 91.2% (inactive).

`C=C(C)[C@@H]1CC[C@]2(COP(=O)(OCC)OCC)CC[C@]3(C)[C@H](CC[C@@H]4[C@@]5(C)CCCNC(C)(C)[C@@H]5CC[C@]43C)[C@@H]12`: the growth is 24.6% (inactive).
